In the library only some 4.3% were active in any assay of this set; here they are far more common.
ADAM17 inh: ADAM17 inhibition, QFRET primary screen; P78536; recombinant ADAM17, EDANS/DABCYL FRET peptide cleavage; inhibition, % at 6.95 µM; hit rate 0.83% among 370,000; AID 720648;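 active = inhibition above the mean of compounds lying between control limits plus 3 SD, set per campaign, cut at about 8.5% in these data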
GRIN3A LBD mod: modulates the human NR3A ligand-binding domain | Tm shift relative to glycine control, % at 25 µM | NR3A LBD differential scanning fluorimetry, Tm shift; 0% = protein alone, 100% = glycine-bound protein | hit rate 2.5% among 340,000;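 active = melting temperature shift of at least 10% of the positive control shift, at one fixed dose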
HGIII-sPLA2 inh: Inhibits HGIII-sPLA2 liposome hydrolysis, primary screen; QFRET BODIPY PC-A2 liposome hydrolysis, fluorescence; hit rate 0.56% among 370,000; Q9NZ20; AID 743126; inhibition, % at 12.2 µM;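 active = inhibition above mean plus 3 SD of compounds lying within the high and low control bounds, cut at about 19% in these data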
Target sequence (Q9NZ20 whole entry, looked up): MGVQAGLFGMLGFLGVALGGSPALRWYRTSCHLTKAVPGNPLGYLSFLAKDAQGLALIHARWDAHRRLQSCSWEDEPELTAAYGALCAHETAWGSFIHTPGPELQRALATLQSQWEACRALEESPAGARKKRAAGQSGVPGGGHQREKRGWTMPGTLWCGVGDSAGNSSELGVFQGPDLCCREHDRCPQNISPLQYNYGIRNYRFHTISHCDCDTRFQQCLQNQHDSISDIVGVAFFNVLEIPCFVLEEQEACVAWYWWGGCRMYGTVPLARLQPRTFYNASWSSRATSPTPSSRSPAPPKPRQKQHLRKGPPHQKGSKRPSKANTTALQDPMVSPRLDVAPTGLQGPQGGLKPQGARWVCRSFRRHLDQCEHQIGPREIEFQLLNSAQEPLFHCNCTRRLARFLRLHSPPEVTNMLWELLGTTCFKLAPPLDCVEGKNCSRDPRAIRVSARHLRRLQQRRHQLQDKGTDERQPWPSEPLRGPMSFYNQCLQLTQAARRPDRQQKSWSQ
FAS TE block: FAS thioesterase (human) inhibition | P49327 | recombinant FAS-TE, OMFH fluorogenic substrate, fluorescence endpoint | inhibition, % at 15 µM | hit rate 0.67% among 360,000 | AID 602261;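 active = compounds whose normalised, plate-corrected inhibition of enzyme fluorescence in the single-dose primary screen is 50% or more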
ADAM10 inh: ADAM10 inhibition, QFRET primary screen. AID 720582. inhibition, % at 7 µM. O14672. hit rate 0.62% among 370,000. recombinant ADAM10, EDANS/DABCYL FRET peptide cleavage, 3 h;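 active = inhibition above a per-campaign cutoff equal to the mean of compounds falling between control-based bounds plus 3 SD, cut at about 20% in these data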
ADAM10 confirm: human ADAM10 inhibition, confirmation | shares compounds with ADAM10 inh | ADAM10 QFRET peptide cleavage, EDANS fluorescence | inhibition, % at 6.95 µM | hit rate 1% among 2,100 | AID 743208;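 active = inhibition above about 20% chosen separately for each screening run, limit read from the data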
ADAM17 ctr: counter-screen for ADAM10 exosite inhibitors: inhibitors of human ADAM17; inhibition, % at 6.95 µM; AID 743214; shares compounds with ADAM10 inh; hit rate 0.5% among 2,100; ADAM17 QFRET peptide cleavage, EDANS fluorescence;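 active = mean triplicate inhibition above the solvent-only control wells' mean plus 3 SD, cut at about 12% in these data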
ADAM10 ctr: counter-screen for ADAM17 exosite inhibitors: inhibitors of human ADAM10; shares compounds with ADAM17 inh; recombinant ADAM10, EDANS/DABCYL FRET peptide cleavage, 3 h; inhibition, % at 6.95 µM; hit rate 47% among 2,900; AID 743256;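 active = mean inhibition over the triplicate runs exceeds the activity threshold set in the earlier primary screen, cut at about 20% in these data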
ADAM17 confirm: human ADAM17 inhibition, confirmation | hit rate 65% among 2,900 | shares compounds with ADAM17 inh | recombinant ADAM17, EDANS/DABCYL QFRET peptide cleavage | AID 743257 | inhibition, % at 6.95 µM;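 active = mean inhibition across replicates above the hit cutoff set in the primary screen, cut at about 8.5% in these data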
Numbers stand for hits; 0 = inactive; - = no result shown.

SMILES	ADAM17 inh	GRIN3A LBD mod	HGIII-sPLA2 inh	FAS TE block	ADAM10 inh	ADAM10 confirm	ADAM17 ctr	others
CCN(CC)C(=O)[C@H]1C[C@H](CC(=O)NCc2cccc(C(F)(F)F)c2)C(=O)N2CCc3c([nH]c4ccc(Cl)cc34)[C@]12C	10.7	0	0	0	23.2	0	0	ADAM10 ctr=30.8;ADAM17 confirm=13.4
COc1ccc(N=C2SC(CC(=O)Nc3cccc(Cl)c3)C(=O)N2Cc2ccco2)cc1 (configuration not stated)	13.9	11.8	0	0	21.2	0	0	ADAM10 ctr=23.2;ADAM17 confirm=15.7
O=C(NCc1ccccc1)c1onc(CSc2ccccc2)c1C(=O)NCc1ccccc1	0	0	0	0	0	-	-
Cc1ccc(S(=O)(=O)N2CCN(c3c([N+](=O)[O-])cc(C(F)(F)F)cc3[N+](=O)[O-])CC2)cc1	0	0	0	0	0	-	-
COc1ccc(C(=O)Nc2nc(-c3cccs3)cs2)cc1	10.2	15.8	0	0	20.7	0	0	ADAM10 ctr=0;ADAM17 confirm=0
O=C(NCc1ccc(OC(F)(F)F)cc1)C1CC(c2c(Cl)cccc2Cl)=NO1 (configuration not stated)	9.5	0	0	0	20.8	0	0	ADAM10 ctr=23.9;ADAM17 confirm=13.4
O=C(CSc1ccc2ccccc2c1Br)Nc1cccc(S(=O)(=O)NC2=NCCCCC2)c1	14	12	0	0	35	0	0	ADAM10 ctr=28;ADAM17 confirm=20
CCN(Cc1ccccc1)S(=O)(=O)c1ccc(S(=O)(=O)N(Cc2ccccn2)Cc2ccco2)cc1	0	0	0	0	0	-	-
CCCCCc1ccc(NC(=O)O[C@@H]2CC[C@@]34CCCN3C(=O)CCC[C@H]4C2)cc1	0	-	0	-	0	-	-
CCc1ccccc1NCC(=O)Nc1ccc(Cl)c(C(F)(F)F)c1	17	21	0	0	35	0	0	ADAM10 ctr=40;ADAM17 confirm=19
O=C(NCc1cc(C(F)(F)F)cc(C(F)(F)F)c1)C1CC(c2ccccc2C(F)(F)F)=NO1 (configuration not stated)	17.1	0	0	-	30.7	0	0	ADAM10 ctr=48.8;ADAM17 confirm=25.3
O=C(c1ccccc1)c1ccc2nc(-c3ccc(NC(=O)c4ccccc4Br)cc3)[nH]c2c1	0	0	0	0	0	-	-
CCc1ccccc1-c1cc(C(=O)OC)c2n(c1=O)CCC2	0	-	0	-	0	-	-
O[C@@H]1[C@@H](O)[C@H](n2c3ccc(Cl)cc3c3ccc4c5cc(Cl)ccc5[nH]c4c32)OC[C@H]1O	0	-	0	-	0	-	-
O=C(COc1ccc(Cl)cc1)Nc1nc(-c2cccs2)cs1	9.7	0	0	0	22.9	0	0	ADAM10 ctr=0;ADAM17 confirm=0
CCOC(=O)c1c(C)[nH]c(C(=O)C(C)OC(=O)c2cccc(OCc3c(C)noc3C)c2)c1C (configuration not stated)	13	0	0	0	30	0	0	ADAM10 ctr=47;ADAM17 confirm=23
C[C@H](CO)N1C[C@H](C)[C@H](CN(C)S(=O)(=O)c2cccs2)Oc2ccc(NC(=O)Nc3ccc4c(c3)OCO4)cc2CC1=O	13	0	0	0	27	0	0	ADAM10 ctr=0;ADAM17 confirm=14
CNC(=O)[C@@H](NC(=O)[C@H](CC(C)C)[C@H](O)C(=O)NO)C(C)(C)C	99.0	-	0	-	95.2	99.9	102.1	ADAM10 ctr=105.8;ADAM17 confirm=101.9
COc1ccc(NC(=O)COC(=O)CCCOc2ccc(Cl)cc2Cl)cc1	10	27	0	0	24	0	0	ADAM10 ctr=0;ADAM17 confirm=0
COc1ccc(C(=O)OCC(=O)NCc2ccco2)cc1S(=O)(=O)N1CCN(c2cccc(Cl)c2)CC1	16.9	0	0	0	28.6	0	0	ADAM10 ctr=28.2;ADAM17 confirm=18.2
O=C(Nc1cnn(Cc2ccc(F)cc2)c1)C(c1ccccc1)c1ccccc1	13.8	20.3	0	0	22.7	0	0	ADAM10 ctr=21.5;ADAM17 confirm=13.8
CC(=O)NCCNc1nc2c(-c3cccc(C)c3)nnn2c2ccccc12	0	0	0	0	0	-	-
COc1ccc(CCN=Cc2c(C)[nH]n(-c3ccc([N+](=O)[O-])cc3)c2=O)cc1OC	0	0	0	0	0	-	-
CC1=C(C(=O)N(C)C)CC(CC(=O)NC(c2ccccc2)c2ccccc2)C(=O)N1Cc1ccc(C(C)(C)C)cc1 (configuration not stated)	0	-	0	0	0	-	-
COc1ccc(NC(=O)Nc2ccc3c(c2)C(=O)N([C@@H](C)CO)C[C@@H](C)[C@@H](CN(C)S(=O)(=O)c2cccs2)O3)cc1	8.8	0	0	0	21	0	0	ADAM10 ctr=0;ADAM17 confirm=12
SMILES	ADAM17 inh	GRIN3A LBD mod	HGIII-sPLA2 inh	FAS TE block	ADAM10 inh	ADAM10 confirm	ADAM17 ctr	others
CNc1ccc(/C=C/C(=O)c2ccc3c(c2)OCCO3)cc1[N+](=O)[O-]	0	0	0	0	0	-	-
O=C(Nc1ccc(Nc2ccccc2)cc1)C(Cl)(Cl)Cl	9.8	0	0	0	25.6	0	0	ADAM10 ctr=0;ADAM17 confirm=0
C#CCOCCOCCOCCNc1nc(N2CCN(C(=O)CCCCCCCCCCNC(=O)[C@H](CCCCN)n3cc(CCCC(=O)O)nn3)CC2)nc(N2CCN(C(=O)CCCCCCCCCCNC(=O)[C@@H]([C@H](C)O)n3cc(C)nn3)CC2)n1	-	0	-	0	-	-	-
Cc1ccccc1N(CC(=O)Nc1ccc(F)cc1)S(C)(=O)=O	0	0	0	0	0	-	-
O=C(CSc1nnc(-c2ccccc2)n1-c1ccccc1)Nc1ccc(Oc2ccccc2)cc1	0	-	0	-	0	-	-
COc1cc(CNCC(C)C)c(Br)cc1OCC(=O)NCc1ccccc1	0	0	0	0	0	-	-
CCOC(=O)c1nnc(-c2ccccc2)nc1Sc1ccccc1Cl	0	0	0	0	0	-	-
CC(=O)c1ccc(NC(=O)c2cccc(NC(=O)c3ccccc3)c2)cc1	0	0	0	0	0	-	-
CN1C(=O)C(C)(C)c2cc(S(=O)(=O)N3CCCC(C(=O)Nc4ccc(Cl)cc4)C3)ccc21 (configuration not stated)	0	0	0	0	0	-	-
CC1CCN(c2ccc(C(=O)NCc3ccco3)cc2[N+](=O)[O-])CC1	9.0	0	0	0	23	0	0	ADAM10 ctr=0;ADAM17 confirm=0
O=C1CC(c2ccsc2)Sc2ccccc2N1 (configuration not stated)	0	0	0	0	0	-	-
CC(C)CC(C(=O)OCC(=O)Nc1cccc(Cl)c1)N1C(=O)C2CC=CCC2C1=O (configuration not stated)	17.0	0	0	0	34.6	0	0	ADAM10 ctr=26.5;ADAM17 confirm=10.9
O=C(Cc1c(Sc2ccccc2)c2ccccc2n1Cc1ccccc1)NCCO	14	0	0	0	30	0	0	ADAM10 ctr=0;ADAM17 confirm=9.1
CCC(C)N(C(=O)CN1C(=O)C2CCCCN2C(=O)c2ccccc21)C(C)CC (configuration not stated)	0	-	0	-	0	-	-
